From PubChem BioAssay
Hits are enriched below; roughly 19% of the tested compounds scored in any of these assays.
TDP1 cell noCPT = qHTS for Inhibitors of human tyrosyl-DNA phosphodiesterase 1 (TDP1): qHTS in cells in absence of CPT; DT40 Tdp1-/- hTDP1 cells, no CPT, ATP luminescence, 48 h; Potency, µM (series often up to 46.2 µM), for inactives: at the highest dose activity change, negative = growth inhibition, actives largely listed as inhibitors; 15% of 420,000 active; AID 686978, 2013; further: potency means the concentration at half of the fitted maximal effect; nearly all actives have a fitted effect of over 55% in size
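Camptothecin absent (DMSO only). Human TDP1-complemented DT40 knockout cells, 400 cells/well, 37 °C for minimum 48 hr; ATP measured via CellTiter-Glo, 30 min dark incubation, luminescence.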
HT1080-NT tox = qHTS for induction of synthetic lethality in tumor cells producing 2HG: qHTS for the HT-1080-NT fibrosarcoma cell line | AID 686970, 2013 | Potency, µM (top dose mostly 46.1 µM), inactives show at the top dose activity, negative = less viability, most hits filed as cytotoxic | HT-1080-NT fibrosarcoma viability, CellTiter-Glo ATP luminescence, 48 h | 1.6% of 360,000 active;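 further: NT is the 2HG producing partner of a matched IDH1 knockdown line; potency means the concentration at half of the fitted maximal effect; 0% = DMSO-treated cells and -100% = media-only wells without cells; nearly all actives have a fitted effect of over 55% in size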
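Luminescent CellTiter-Glo readout after 48 hours of compound exposure at 37 degrees C defined viability of HT-1080-NT cells. Activity was normalized to DMSO wells and cell-free media wells; concentration-response curves were fitted and assigned curve classes.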
TDP1 cell CPT = qHTS for Inhibitors of human tyrosyl-DNA phosphodiesterase 1 (TDP1): qHTS in cells in presence of CPT | 12% of 420,000 active | chicken DT40 Tdp1-/-;hTDP1 cells + 20 nM CPT, ATP luminescence, 48 h | Potency, µM (titrated, usually from 46.2 µM), for the others: top-dose activity change, negative = growth inhibition, actives largely listed as inhibitors; further: potency means the concentration at half of the fitted maximal effect; nearly all actives have a fitted effect of over 55% in size
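Chicken DT40 Tdp1-/- cells stably complemented with human TDP1 were seeded at 400 cells/well in medium containing 20 nM camptothecin, exposed to pin-transferred compounds, and grown at 37 °C for at least 48 hr. Viability was read as ATP luminescence.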
IL1B secr inh = qHTS for Inhibitors of Inflammasome Signaling: IL-1-beta AlphaLISA Primary Screen | THP-1 LPS/ATP IL-1B secretion, AlphaLISA, 16 h; active compounds read low | activity change, % at 57.5 µM | 4.7% of 360,000 active; in the data active means activity change below about -50%; inconclusive means mostly about -30% to -49%
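Secreted IL-1B measured by AlphaLISA bead assay after 16 h compound exposure of THP-1 cells; compounds (final up to 57.5 uM) added 1 h before LPS (250 ng/mL) and ATP (1.25 mM) stimulation; lower signal means less secretion.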
HT1080 IDH1KD tx = qHTS for induction of synthetic lethality in tumor cells producing 2HG: qHTS for the HT-1080-IDH1KD cell line; Potency, µM (highest dose often 46.1 µM), inactives show top-dose activity, negative = toxicity, actives largely listed as cytotoxic; AID 686971, 2013; HT-1080 IDH1 knockdown viability, ATP luminescence, 48 h; 2% of 360,000 active;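 further: potency means the concentration at half of the fitted maximal effect; 0% = DMSO wells and -100% = cell-free medium wells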
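Luminescent ATP read-out (CellTiter-Glo, 10 min at room temperature) after 48 h compound exposure at 37 °C gave viability of IDH1-knockdown HT-1080 cells. Activity was normalised to DMSO and cell-free wells, then fitted as concentration-response curves.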
ELG1 repair inh = qHTS screen for small molecules that inhibit ELG1-dependent DNA repair in human embryonic kidney (HEK293T) cells expressing luciferase-tagged ELG1 | AID 504467, 2011 | Potency, µM (highest dose often 46.1 µM), without a hit: top-dose activity change, negative = inhibition, usual class: inhibitors | HEK293T ELG1-luciferase reporter, luminescence, 16 h; DNA damage induced by 5-fluorouridine | 2.3% of 330,000 active; further: potency means the concentration at half of the fitted maximal effect; nearly all actives have a fitted effect of over 55% in size
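Luminescence from the luciferase reporter, measured 30 min after ONE-Glo reagent at room temperature, was the read-out. Beforehand, 2,000 cells per well were exposed for 16 hr at 37 °C to 5-fluorouridine together with compound or vehicle.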
The depositor's hits bear a star. Unless noted, the call rests on the fitted dose curve; in most records, active means well fitted curve in the direction sought with a large enough effect; inconclusive means small, poorly fitted or top-dose-only effect, or another doubt; inactive means no such curve, though single readings can be large; an effect the other way counts as inactive or inconclusive. Unless noted, on the % scale 0 is the no-effect control and ±100 the full control effect.

Screening N=c1c(S(=O)(=O)c2ccccc2)cc2c(=O)n3ccccc3nc2n1Cc1ccco1 returned TDP1 cell noCPT 21µM*, HT1080-NT tox -23%, TDP1 cell CPT inconclusive, IL1B secr inh -79*, HT1080 IDH1KD tx -19% and ELG1 repair inh inconclusive.
Screening CCc1ccccc1NC(=O)Cn1c(=O)n(-c2ccc(C)cc2)c(=O)c2c1c1cc(C)ccc1n2C returned TDP1 cell noCPT -1% and TDP1 cell CPT -4%.
COC(=O)c1c(C)[nH]c(C(=O)/C=C/c2cccc(Cl)c2)c1C was read as TDP1 cell noCPT inconclusive, HT1080-NT tox 12%, TDP1 cell CPT inconclusive, IL1B secr inh -64*, HT1080 IDH1KD tx 3% and ELG1 repair inh inconclusive.
For Cc1ccc(/C=N/NC(=O)c2n[nH]c3c2CCCC3)cc1 the results were TDP1 cell noCPT 0.92µM*, HT1080-NT tox 0.16µM*, TDP1 cell CPT 0.82µM*, HT1080 IDH1KD tx 0.13µM* and ELG1 repair inh inconclusive.
COc1ccc(CCNC(=O)c2cnc3sc(N4CCCCC4)nn3c2=O)cc1OC was read as TDP1 cell noCPT inconclusive and TDP1 cell CPT 23µM*.
Screening O=C(c1cnn2c(C(F)(F)F)cc(-c3ccco3)nc12)N1CCc2ccccc2C1 returned TDP1 cell noCPT inconclusive, HT1080-NT tox 1%, TDP1 cell CPT inconclusive, IL1B secr inh -21, HT1080 IDH1KD tx 9% and ELG1 repair inh 23µM*.
Screening Cc1ccc(-c2nc(N/N=C/c3ccncc3)c3ccccc3n2)cc1 returned TDP1 cell noCPT 18µM*, HT1080-NT tox 11µM*, TDP1 cell CPT 21µM*, IL1B secr inh 0, HT1080 IDH1KD tx 10µM* and ELG1 repair inh inconclusive.
O=C1Nc2ccc(S(=O)(=O)Nc3ccccc3O)c3cccc1c23 was read as TDP1 cell noCPT -22% and TDP1 cell CPT 0%.
For Cc1nc2c(-c3ccc(F)cc3)c(C)nn2c(C)c1CCC(=O)N1CCN(c2ccccc2)CC1 the results were TDP1 cell noCPT inconclusive, HT1080-NT tox -1%, TDP1 cell CPT 18µM*, IL1B secr inh -14, HT1080 IDH1KD tx -5% and ELG1 repair inh -1%.
For COC(=O)c1ccc(C2C(C#N)=C(C)NC3=C2C(=O)CC(C)(C)C3)cc1 (stereo unspecified) the results were TDP1 cell noCPT -21%, HT1080-NT tox 2%, TDP1 cell CPT -22%, IL1B secr inh 23, HT1080 IDH1KD tx 10% and ELG1 repair inh 3%.
`COc1ccccc1S(=O)(=O)N(C)C[C@@H]1OCc2cn(nn2)CCCC(=O)N([C@H](C)CO)C[C@H]1C` gave TDP1 cell noCPT -20%, HT1080-NT tox -4%, TDP1 cell CPT -12%, IL1B secr inh -23 and HT1080 IDH1KD tx -5%.
COc1ccc(S(=O)(=O)Cc2ccc(C(=O)N3CCN(c4cc(C)ccc4C)CC3)o2)cc1 was read as TDP1 cell noCPT inconclusive, HT1080-NT tox -10%, TDP1 cell CPT inconclusive, IL1B secr inh 25, HT1080 IDH1KD tx 1% and ELG1 repair inh 3%.
`CCOc1ccc(OCC)c(NC(=O)Cn2c(C)nc3ccccc3c2=O)c1` gave TDP1 cell noCPT inconclusive, HT1080-NT tox -19%, TDP1 cell CPT inconclusive, IL1B secr inh 21, HT1080 IDH1KD tx -4% and ELG1 repair inh -28%.
`COC(=O)[C@]12CCCCC=C1N(CCC1=CCCCC1)C(=O)[C@H](CC(=O)NCc1cccs1)C2` gave TDP1 cell noCPT 16µM*, HT1080-NT tox inconclusive, TDP1 cell CPT inconclusive, IL1B secr inh -11 and HT1080 IDH1KD tx -28%.
O=C(COC(=O)C1CC(=O)N(CCc2ccccc2)C1)c1ccc[nH]1 (stereo unspecified) was read as TDP1 cell noCPT -2%, HT1080-NT tox 9%, TDP1 cell CPT 11%, IL1B secr inh 0, HT1080 IDH1KD tx 7% and ELG1 repair inh 13%.
`Cc1sc(NC(=O)c2cc(-c3ccc(Cl)cc3)nc3ccccc23)c(C(N)=O)c1C` gave TDP1 cell noCPT 10µM*, HT1080-NT tox -13%, TDP1 cell CPT 8.2µM*, IL1B secr inh 7, HT1080 IDH1KD tx -12% and ELG1 repair inh -5%.
COc1cccc(-c2cc(C(F)(F)F)n3ncc(C(=O)N4CCc5ccccc5C4)c3n2)c1 was read as TDP1 cell noCPT 18µM*, HT1080-NT tox 25%, TDP1 cell CPT 16µM*, IL1B secr inh -9, HT1080 IDH1KD tx 16% and ELG1 repair inh 21µM*.
For COc1ccc(Br)cc1C1CC(=O)C(C)C(c2cc(Br)ccc2OC)N1 (stereo unspecified) the results were TDP1 cell noCPT -3%, HT1080-NT tox -2%, TDP1 cell CPT 1%, IL1B secr inh 13, HT1080 IDH1KD tx -3% and ELG1 repair inh 0%.
CC1=C(c2ccc(C)c(C)c2)S(=O)(=O)N=C1N1CCN(c2cccc(C)c2)C(C)C1 (stereo unspecified) was read as TDP1 cell noCPT 10µM* and TDP1 cell CPT 18µM*.
Screening CCOc1ccccc1CN1[C@@H](c2ccc(OC)cc2)CC(C(=O)OC)(C(=O)OC)[C@H]1c1ccccc1 returned TDP1 cell noCPT 15µM*, HT1080-NT tox 5%, TDP1 cell CPT inconclusive, IL1B secr inh -13 and HT1080 IDH1KD tx -5%.
Screening Cc1c(N=Cc2cc(Br)cc(Br)c2O)cccc1C(=O)O returned TDP1 cell noCPT inconclusive, HT1080-NT tox 13µM*, TDP1 cell CPT inconclusive, IL1B secr inh 0, HT1080 IDH1KD tx inconclusive and ELG1 repair inh -14%.
For CC(=O)Nc1ccc(S(=O)(=O)NCC(=O)OCC(=O)c2cc(C)n(-c3ccc4c(c3)OCO4)c2C)cc1 the results were TDP1 cell noCPT 8.2µM*, HT1080-NT tox 0%, TDP1 cell CPT -12%, IL1B secr inh 32, HT1080 IDH1KD tx 1% and ELG1 repair inh -2%.
`O=C(CCC(=O)N1Cc2ccccc2Oc2ncccc21)NCc1cccc(Cl)c1` gave TDP1 cell noCPT -15% and TDP1 cell CPT inconclusive.
For CCn1cc(C(=O)OCC(=O)Nc2cc(OC)cc(OC)c2)c(=O)c2ccc(C)nc21 the results were TDP1 cell noCPT 1% and TDP1 cell CPT -2%.
For Fc1cc(F)nc(NCc2ccccc2)n1 the results were TDP1 cell noCPT 14%, HT1080-NT tox 0%, TDP1 cell CPT 13%, IL1B secr inh 14, HT1080 IDH1KD tx 0% and ELG1 repair inh -1%.
CCn1cc(C(=O)N2CCN(c3cccc(Cl)c3)CC2)c2cc(OC)c(OC)cc2c1=O was read as TDP1 cell noCPT 23µM*, HT1080-NT tox inconclusive, TDP1 cell CPT 16µM*, IL1B secr inh -2, HT1080 IDH1KD tx inconclusive and ELG1 repair inh inconclusive.
For Cn1c(C(=O)NN)cc2cc(OCc3ccccc3)ccc21 the results were TDP1 cell noCPT -14%, HT1080-NT tox -14%, TDP1 cell CPT 2%, IL1B secr inh 0 and HT1080 IDH1KD tx -17%.
